Results as given in the antibiotic and cytotoxicity screens of Wong et al. (2023).
The campaign covered roughly 39,000 compounds. About 3,300 (8.5%) were called active. This excerpt belongs to a sample that is enriched for actives.

Each compound was assayed on HepG2 (assay: cytotoxicity call (relative viability < 0.9)). Settings: 10 µM.
COc1ccc2c3c(n(c2c1)C)[C@@H](CO)N(C[C@]13CCN(CC1)Cc1ccncc1)C(=O)CN1CCOCC1 was tested, and the cytotoxicity call was “inactive”.
In the case of Cc1ccc(=O)n(CC(=O)O)n1, the cytotoxicity call is reported as “inactive”.
In the case of Nc1nc2c(ncn2COCCO)c(=O)[nH]1, the cytotoxicity call is reported as “inactive”.
With C[C@@H]1CCCCO[C@H](CN(C)C(=O)Nc2ccc(C(F)(F)F)cc2)[C@@H](C)CN([C@H](C)CO)C(=O)c2cc(N(C)C)ccc2O1 the cytotoxicity call was “inactive”.
With C[C@@H]1CN([C@H](C)CO)C(=O)c2cc(C#CC3(O)CCCC3)cnc2O[C@H]1CN(C)C(=O)Cc1cccnc1 the cytotoxicity call was “inactive”.
For O=C(/C=C/c1cc2c(cc1Br)OCCO2)c1c(-c2ccccc2)c2cc(Cl)ccc2[nH]c1=O, the cytotoxicity call was “active”.
For COc1ccc(CN(C)C[C@H]2OCCCC[C@H](C)Oc3ccc(NS(=O)(=O)c4ccc(OC)cc4)cc3C(=O)N([C@@H](C)CO)C[C@@H]2C)cc1, the cytotoxicity call was “inactive”.
With CN(C)C1CN(S(=O)(=O)CCC2CC2)C1 the cytotoxicity call was “inactive”.
For COCCOC(=O)N1C(=O)[C@@]2(c3ccccc31)[C@H](C(=O)Nc1nc3ccccc3s1)[C@H]1C(=O)O[C@H](c3ccccc3)[C@H](c3ccccc3)N1[C@@H]2c1ccccc1OCCO, the cytotoxicity call was “inactive”.
For C/C=C(/C)C(=O)O[C@@H]1[C@H](OC(C)=O)[C@]2(CO)[C@H](O)C[C@]3(C)C(=CC[C@H]4[C@@]5(C)CC[C@H](O[C@@H]6O[C@H](C(=O)O)[C@@H](O[C@@H]7O[C@H](CO)[C@@H](O)[C@H](O)[C@H]7O)[C@H](O)[C@H]6O[C@@H]6O[C@H](CO)[C@@H](O)[C@H](O)[C@H]6O)[C@](C)(CO)[C@@H]5CC[C@]43C)[C@@H]2CC1(C)C, the cytotoxicity call was “inactive”.
C[C@@H]1CN([C@H](C)CO)C(=O)Cc2cc(NC(=O)NC3CCCCC3)ccc2O[C@@H]1CN(C)Cc1ccc(C(F)(F)F)cc1 was tested, and the cytotoxicity call was “inactive”.
For COC(=O)[C@@H](NC(=O)Cn1cc(COc2ccccc2/C=C(C)/C=C/C(=O)NO)nn1)c1ccccc1, the cytotoxicity call was “active”.
C[C@@H]1CN([C@H](C)CO)C(=O)c2cccc(NS(=O)(=O)c3cn(C)cn3)c2O[C@@H]1CN(C)S(=O)(=O)c1ccc(F)cc1 was tested, and the cytotoxicity call was “inactive”.
C[C@@H]1CCCCO[C@@H](CN(C)C(=O)C2CCCCC2)[C@H](C)CN([C@@H](C)CO)C(=O)c2cc(NC(=O)NC3CCCCC3)ccc2O1 was tested, and the cytotoxicity call was “inactive”.
COc1ccc(NC(=O)Nc2ccc3c(c2)CC(=O)N([C@H](C)CO)C[C@H](C)[C@H](CN(C)Cc2ccc(Cl)c(Cl)c2)O3)cc1 was tested, and the cytotoxicity call was “active”.
For C[C@@H]1CCCCO[C@@H](CN(C)Cc2ccc(Cl)c(Cl)c2)[C@@H](C)CN([C@@H](C)CO)C(=O)c2cc(NS(C)(=O)=O)ccc2O1, the cytotoxicity call was “inactive”.
With C[C@@H]1CN([C@H](C)CO)C(=O)Cc2cc(NC(=O)Nc3ccc(F)cc3)ccc2O[C@H]1CN(C)Cc1ccc(Oc2ccccc2)cc1 the cytotoxicity call was “active”.
With C[C@@H]1CN([C@@H](C)CO)C(=O)c2cc(NC(=O)c3ccccc3)ccc2O[C@@H](C)CCCCO[C@H]1CN(C)C(=O)Nc1ccc2c(c1)OCO2 the cytotoxicity call was “inactive”.
Cc1ccc(S(=O)(=O)Nc2ccc3c(c2)C(=O)N([C@H](C)CO)C[C@H](C)[C@H](CN(C)C(=O)Nc2cccc4ccccc24)OCCCC[C@H](C)O3)cc1 was tested, and the cytotoxicity call was “active”.
In the case of C[C@@H]1CN([C@@H](C)CO)C(=O)c2cccc(NS(=O)(=O)c3cn(C)cn3)c2O[C@H]1CN(C)C(=O)Nc1ccc(F)cc1, the cytotoxicity call is reported as “inactive”.
With C[C@@H]1CCCCO[C@@H](CN(C)Cc2ccc3c(c2)OCO3)[C@H](C)CN([C@H](C)CO)C(=O)c2cc(NS(=O)(=O)c3cccs3)ccc2O1 the cytotoxicity call was “inactive”.
C[C@@H]1CN([C@@H](C)CO)C(=O)c2cccc(NC(=O)CCCCCC(=O)Nc3ccccc3N)c2O[C@H]1CN(C)Cc1ccc(-c2ccccc2)cc1 was tested, and the cytotoxicity call was “inactive”.
C[C@@H]1CCCCO[C@H](CN(C)Cc2ccc(C(=O)O)cc2)[C@@H](C)CN([C@H](C)CO)C(=O)c2cc(NS(=O)(=O)c3ccccc3)ccc2O1 was tested, and the cytotoxicity call was “inactive”.
With COc1ccc(NC(=O)Nc2ccc3c(c2)C(=O)N([C@@H](C)CO)C[C@H](C)[C@@H](CN(C)C(=O)CCC(F)(F)F)OCCCC[C@@H](C)O3)cc1 the cytotoxicity call was “inactive”.
In the case of Cc1ccc(S(=O)(=O)N(C)C[C@@H]2Oc3ccc(NC(=O)Nc4ccc(C(F)(F)F)cc4)cc3CC(=O)N([C@H](C)CO)C[C@@H]2C)cc1, the cytotoxicity call is reported as “active”.
For COCC#Cc1cnc2c(c1)C(=O)N([C@H](C)CO)C[C@@H](C)[C@H](CN(C)S(=O)(=O)c1cn(C)cn1)O2, the cytotoxicity call was “inactive”.
With C[C@@H]1CN([C@@H](C)CO)C(=O)c2cc(NC(=O)Nc3ccccc3)ccc2O[C@@H](C)CCCCO[C@H]1CN(C)C(=O)Cc1ccccc1 the cytotoxicity call was “inactive”.
In the case of O=c1[nH]c(=O)n([C@@H]2C[C@@H](O)[C@@H](CO)O2)cc1F, the cytotoxicity call is reported as “inactive”.
With Nc1nnc(-c2ccc([N+](=O)[O-])o2)o1 the cytotoxicity call was “inactive”.
With Cc1noc(C)c1NC(=O)Nc1ccc2c(c1)CC(=O)N([C@H](C)CO)C[C@@H](C)[C@@H](CN(C)Cc1ccc(C(=O)Nc3ccccc3N)cc1)O2 the cytotoxicity call was “inactive”.
With C[C@@H]1CN([C@H](C)CO)C(=O)Cc2cc(NS(=O)(=O)c3ccc(F)cc3)ccc2O[C@@H]1CN(C)S(=O)(=O)c1cn(C)cn1 the cytotoxicity call was “inactive”.
With COc1ccc(C[C@H](N)C(=O)N[C@H]2[C@@H](O)[C@@H](n3cnc4c(N(C)C)ncnc43)O[C@@H]2CO)cc1 the cytotoxicity call was “active”.
With C[C@H]1CN([C@@H](C)CO)C(=O)c2cc(NS(C)(=O)=O)ccc2O[C@@H]1CN(C)C(=O)Nc1ccc(C(F)(F)F)cc1 the cytotoxicity call was “inactive”.
C[C@@H]1CN([C@@H](C)CO)C(=O)c2cc(C#Cc3ccc(F)cc3)cnc2O[C@H]1CN(C)Cc1ccccn1 was tested, and the cytotoxicity call was “inactive”.
For Cc1ccc(S(=O)(=O)Nc2ccc3c(c2)C(=O)N([C@@H](C)CO)C[C@@H](C)[C@H](CN(C)CC2CCCCC2)OCCCC[C@H](C)O3)cc1, the cytotoxicity call was “inactive”.
With C[C@H](CO)N1C[C@H](C)[C@@H](CN(C)Cc2ccc3c(c2)OCO3)OCCCC[C@H](C)Oc2ccc(NC(=O)Nc3ccc(C(F)(F)F)cc3)cc2C1=O the cytotoxicity call was “active”.
With Cc1noc(C)c1S(=O)(=O)Nc1cccc2c1O[C@@H](CN(C)C(=O)Nc1ccccc1)[C@@H](C)CN([C@@H](C)CO)C2=O the cytotoxicity call was “inactive”.
In the case of C[C@H](CO)N1C[C@H](C)[C@H](CN(C)C(=O)c2cccnc2)Oc2ncc(-c3ccc(C(=O)N(C)C)cc3)cc2C1=O, the cytotoxicity call is reported as “inactive”.
In the case of C[C@@H]1CCCCO[C@@H](CN(C)C(=O)Nc2cccc3ccccc23)[C@@H](C)CN([C@@H](C)CO)C(=O)c2cc(NC(=O)Nc3ccc(C(F)(F)F)cc3)ccc2O1, the cytotoxicity call is reported as “inactive”.
With CN1C[C@]2(CCN(C(=O)c3cn(CCN4CCNCC4)nn3)C2)OC1=O the cytotoxicity call was “inactive”.
With C[C@H](CO)N1C[C@H](C)[C@H](CN(C)C(=O)CCCN(C)C)OCCCC[C@H](C)Oc2ccc(NC(=O)Nc3ccc(F)cc3)cc2C1=O the cytotoxicity call was “inactive”.
COc1ccc(NC(=O)Nc2ccc3c(c2)C(=O)N([C@@H](C)CO)C[C@@H](C)[C@@H](CN(C)Cc2ccncc2)OCCCC[C@@H](C)O3)cc1 was tested, and the cytotoxicity call was “inactive”.
With COC(=O)[C@@H]1[C@@H](CO)[C@@H]2Cn3c(cccc3=O)[C@@H]2N1C(=O)C1CC1 the cytotoxicity call was “inactive”.
For C[C@H]1CCCCO[C@H](CN(C)C(=O)Nc2cccc3ccccc23)[C@@H](C)CN([C@@H](C)CO)C(=O)c2cc(NS(C)(=O)=O)ccc2O1, the cytotoxicity call was “inactive”.
In the case of COCC#Cc1ccc2c(c1)O[C@@H](CN(C)C(=O)C1CCCCC1)[C@@H](C)CN([C@H](C)CO)S2(=O)=O, the cytotoxicity call is reported as “inactive”.
In the case of C[C@H]1CCCCO[C@@H](CN(C)Cc2ccc(C(F)(F)F)cc2)[C@@H](C)CN([C@@H](C)CO)C(=O)c2cc(NS(=O)(=O)c3ccccc3)ccc2O1, the cytotoxicity call is reported as “inactive”.
With CCOC(=O)[C@@H]1C(Cc2ccccc2)=CN(CCc2ccc(OC)c(OC)c2)C(=O)N1c1ccc(OC)cc1 the cytotoxicity call was “inactive”.
In the case of Nc1cc(=O)[nH]c(=O)n1Cc1ccccc1, the cytotoxicity call is reported as “inactive”.
For C[C@H]1CN([C@@H](C)CO)C(=O)c2cccc(NS(=O)(=O)c3cccs3)c2O[C@H]1CN(C)Cc1ccc(Oc2ccccc2)cc1, the cytotoxicity call was “inactive”.
In the case of C[C@H]1CN([C@@H](C)CO)C(=O)c2cc(NC(=O)Nc3ccc(C(F)(F)F)cc3)ccc2O[C@H]1CN(C)C(=O)NC1CCCCC1, the cytotoxicity call is reported as “inactive”.
For COc1cccc(NC(=O)N[C@@H]2C=C[C@H](CC(=O)N3CCN(C)CC3)O[C@H]2CO)c1, the cytotoxicity call was “inactive”.
With Cc1ccc(S(=O)(=O)N(C)C[C@@H]2Oc3c(NC(=O)c4ccncc4)cccc3C(=O)N([C@H](C)CO)C[C@H]2C)cc1 the cytotoxicity call was “inactive”.
For Cn1c(CNc2ccccc2)cc(=O)n(C)c1=O, the cytotoxicity call was “inactive”.
With Cc1ccc(S(=O)(=O)N(C)C[C@H]2OCCCC[C@@H](C)Oc3ccc(NC(=O)NC4CCCCC4)cc3C(=O)N([C@H](C)CO)C[C@H]2C)cc1 the cytotoxicity call was “active”.
For COc1ccc(S(=O)(=O)Nc2cccc3c2O[C@H](CN(C)S(=O)(=O)c2cccs2)[C@@H](C)CN([C@H](C)CO)C3=O)cc1, the cytotoxicity call was “inactive”.
With C[C@@H]1CCCCO[C@@H](CN(C)Cc2ccc(C(F)(F)F)cc2)[C@H](C)CN([C@@H](C)CO)C(=O)c2cc(NC(=O)CCCN(C)C)ccc2O1 the cytotoxicity call was “inactive”.
In the case of Nc1ncn([C@@H]2O[C@H](CO)[C@@H](O)[C@H]2O)c(=O)n1, the cytotoxicity call is reported as “active”.
With O=C(C[C@H]1CC[C@@H]2[C@H](COC[C@@H](O)CN2C(=O)c2ccccc2F)O1)N1CCN(c2ccccc2)CC1 the cytotoxicity call was “inactive”.
C[C@@H]1CCCCO[C@H](CN(C)Cc2ccc(C(F)(F)F)cc2)[C@@H](C)CN([C@@H](C)CO)C(=O)c2cc(NC(=O)Nc3ccc4c(c3)OCO4)ccc2O1 was tested, and the cytotoxicity call was “active”.
O=C(O)CCCN=C1NC(=O)CC(=O)N1 was tested, and the cytotoxicity call was “inactive”.
For C[C@@H]1CCCCO[C@H](CN(C)S(=O)(=O)c2ccc(F)cc2)[C@H](C)CN([C@H](C)CO)C(=O)c2cc(NC(=O)Nc3cccc4ccccc34)ccc2O1, the cytotoxicity call was “inactive”.
